Screening results from PubChem BioAssay.
The full list was thinned out, with hits kept by preference.
Methyltransferases = Primary Screen for Target Class Profiling of Small Molecule Inhibitors of Methyltransferases; purified enzyme, MTase-Glo SAH luminescence; active compounds read low; 3.9% of 25,000 active; calls only at 40 µM; call rule not given here
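Each enzyme was assayed with SAM and its substrate. SAH formation detected by MTase-Glo luminescence; single-point 40 uM screen[…].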
Calls only; n = inactive; + = active, no number; ! = repeats disagree.

SMILES	Methyltransferases
Cn1c(CNc2ccc(C(=N)N)cc2)nc2cc(C(=O)N(CCC(=O)O)c3ccccn3)ccc21	+
O=c1[nH]c2cc(Br)c(S(=O)(=O)N3CCN(c4ccccc4F)CC3)cc2[nH]1	n
CC1(C(=O)NC2CCCCCC2)Cn2c(cc3ccccc32)C(=O)N1Cc1ccccc1 (stereo not drawn)	n
CCCn1c(=O)c2ccc(C(=O)NC3CCCC3)cc2n2c(SCC(=O)Nc3ccccc3C)nnc12	n
COc1ccc(OC)c2c1cc1n2CC(C)(C(=O)NC2CCCC2)N(Cc2ccccc2)C1=O (stereo not drawn)	n
Cc1ccc(O)c(N=Nc2ccccc2)n1	+
CCOc1ccccc1CNC(=O)c1cc2n(n1)CC(C)(C(=O)NC1CCCC1)N(CC)C2=O (stereo not drawn)	n
CCN1CCN(Cc2ccc(-c3cc4c(NC(C)c5ccccc5)ncnc4[nH]3)cc2)CC1 (stereo not drawn)	+
O=C(NCCC1CCN(S(=O)(=O)c2ccccc2)CC1)NCc1ccco1	n
CCN(CC)CCOc1ccc(Nc2ncc3cc(-c4c(Cl)cccc4Cl)c(=O)n(C)c3n2)cc1	+
CCN1CCN(Cc2ccc(-c3cc4c(N[C@H](C)c5ccccc5)ncnc4[nH]3)cc2)CC1	+
COc1ccc(-c2cc3n(n2)CC(C)(C(=O)NC2CCCCC2)N(CC2CCCO2)C3=O)cc1 (stereo not drawn)	n
COc1ccccc1CNC(=O)C1(C)Cn2cnc(C(=O)NC3CCCC3)c2C(=O)N1C1CC1 (stereo not drawn)	n
O=C1c2ccccc2-c2nc3nnnn3nc21 (tested in a mixture with another compound)	+
COc1ccc(Br)cc1CN1C(=O)c2cc3ccccc3n2CC1(C)C(=O)NCc1ccccc1 (stereo not drawn)	n
NC(=Nc1ccc(CCNCc2cccc(Cl)c2)cc1)c1cccs1	+
O=C(O)c1cc(N(Cc2ccc(C3CCCCC3)cc2)C(=O)c2ccc(Oc3ccccc3)cc2)ccc1O	+
COC(=O)[C@H](Cc1cccc(C(=N)N)c1)[C@@H](C)NC(=O)c1ccc(-c2cc[n+]([O-])cc2)cc1	+
C=CCNC(=O)CCCc1nnc2n3nc(-c4ccccc4)nc3c3ccccc3n12	n
CC1(C(=O)NC2CCCC2)Cn2c(ccc2-c2ccco2)C(=O)N1Cc1ccc2c(c1)OCO2 (stereo not drawn)	n
COc1ccccc1CNC(=O)C1c2c(n(C)c3ccccc23)SCC(=O)N1c1ccc(C)c(Cl)c1 (stereo not drawn)	n
COc1ccc(OC)c2c1cc1n2CC(C)(C(=O)NC2CCCCC2)N(Cc2ccccn2)C1=O (stereo not drawn)	+
COc1cccc(CNC(=O)Cn2c(=O)oc3cc(S(=O)(=O)NCc4ccccc4)ccc32)c1	n
Cc1ccc(NC(=O)Cn2c(=O)oc3cc(S(=O)(=O)NCc4ccccc4)ccc32)cc1C	n
Cc1ccc(N2C(=O)c3cc4occc4n3CC2(C)C(=O)NC2CCC(C)CC2)cc1 (stereo not drawn)	n
SMILES	Methyltransferases
c1ccc(CCc2nc3nccc(-c4cccnc4)n3n2)cc1	n
CCCC1(CCC)CCC2(CCN(CCCN(CC)CC)C2)CC1	+
COc1ccc(C(=O)NCCn2c(C)cnc2-c2ccccc2)cn1	n
Cc1cccc(-c2nnn3c2nc(NC2CCCC2)c2ccccc23)c1	n
Cc1ccc(NS(=O)(=O)c2cc3[nH]c(=O)[nH]c3cc2C)cc1Cl	n
Cc1nc(CCNC(=O)c2cnc(-c3cccnc3)nc2)cc(=O)[nH]1	n
CCOC(=O)c1cc2n(n1)CC(C)(C(=O)NC1CCCCC1)N(c1cccc(C)c1C)C2=O (stereo not drawn)	n
COC(=O)c1cc2n(n1)CC(C)(C(=O)NC1CCCCCC1)N(c1ccc(OC)cc1)C2=O (stereo not drawn)	n
CC(C)c1ccc(N2C(=O)c3ccccc3CC2(C)C(=O)NCc2ccccc2)cc1 (stereo not drawn)	n
CCOC(=O)C1CCN(S(=O)(=O)c2ccc(Cl)c(-c3nnc(-c4ccccc4)o3)c2)CC1	n
O=C1Nc2ccccc2/C1=C/c1cc(O)ccc1O	+
O=C1CCCN1CCCNc1nc2c(-c3cccc(F)c3)nnn2c2ccc(Cl)cc12	n
CN1C(=O)c2cc(C(=O)NCc3ccccn3)nn2CC1(C)C(=O)NCc1ccccc1 (stereo not drawn)	n
Cc1ccc(-c2nnc3n(Cc4ccccc4)c(=O)c4ccccc4n23)cc1	n
COc1ccccc1CNC(=O)C1(C)Cn2cnc(C(=O)NCc3ccc(OC(C)C)cc3)c2C(=O)N1C1CC1 (stereo not drawn)	n
CCCn1c(=O)c2ccc(Cl)cc2n2c(=O)n(CC(=O)NCc3cccc(OC)c3)nc12	n
CN(C)CCc1c[nH]c2ccc(C[C@H]3COC(=O)N3)cc12	n
N#Cc1ccc(-c2csc(NN=C3CCCC3)n2)cc1	+!
CCc1ccc(CN2C(=O)c3cc(-c4ccccc4)nn3CC2(C)C(=O)NCc2ccccc2)cc1 (stereo not drawn)	n
O=C(Nc1ccc(Br)cc1F)N1CCn2cccc2C1Cc1ccccc1 (stereo not drawn)	n
Cc1ccc(S(=O)(=O)c2nnn3c2nc(NC(C)c2ccccc2)c2ccccc23)cc1 (stereo not drawn)	n
COC(=O)C(Cc1c[nH]c2ccccc12)NC(=O)c1ccc(Br)cc1 (stereo not drawn)	n
O=C(CCc1nnc2n(CCc3ccccc3)c(=O)c3ccccc3n12)N1CCN(c2ccc(F)cc2)CC1	n
c1ccc(-c2nnc([C@H]3CCN(C4CCC4)C3)o2)cc1	n
C[C@H](Oc1cc(-c2cnn(C3CCNCC3)c2)cnc1N)c1c(Cl)ccc(F)c1Cl	+
SMILES	Methyltransferases
CCOc1ccc(CCNC(=O)CCn2ccc3cc(S(=O)(=O)N4CCCCC4)ccc32)cc1	n
O=C(/C=C/c1ccccc1)OCC1=CC[C@@H]2C(C(=O)O)=CO[C@@H](O[C@@H]3O[C@H](CO)[C@@H](O)[C@H](O)[C@H]3O)[C@H]12	n
CNC(=O)c1cc(-c2cnc(OC)nc2)cc2c1OCCN2Cc1cccnc1	n
N#Cc1ccc2[nH]cc(CCCCN3CCN(c4ccc5oc(C(N)=O)cc5c4)CC3)c2c1	+
CCOC(=O)c1cc2n(n1)CC(C)(C(=O)NCc1ccc(C)cc1)N(c1ccc(OC)cc1)C2=O (stereo not drawn)	n
CCc1cc2c(cc3n2CC(C)(C(=O)NC2CCCCC2)N(c2ccc(C)c(C)c2)C3=O)s1 (stereo not drawn)	n
CC(C)c1ccc(N2C(=O)c3cc4sccc4n3CC2(C)C(=O)NC2CCCCCC2)cc1 (stereo not drawn)	n
CC1(C(=O)NC2CCCCCCC2)Cc2ccccc2C(=O)N1Cc1cccs1 (stereo not drawn)	n
CCOc1ccc(C(=O)CSc2nnc3n(C)c(=O)c4ccc(C(=O)NC5CCCC5)cc4n23)cc1	n
CC[N+]1(C/C2=C/CCCCCC2)CCC(NC(=O)C2c3cc(Cl)ccc3Oc3ccc(Cl)cc32)CC1 (stereo not drawn)	+
COc1ccc2cc3n(c2c1)CC(C)(C(=O)NC1CCCCCC1)N(CCN1CCN(C)CC1)C3=O (stereo not drawn)	n
O=C(C1CCCN1[S+](=O)([O-])c1cccc(C(F)(F)F)c1)N1CCC(c2nc3ccncc3[nH]2)C1 (stereo not drawn)	n
Cc1cccc(NC(=O)CSc2nnc3n(CC(C)C)c(=O)c4ccc(C(=O)NCC(C)C)cc4n23)c1	n
CC(C)CCn1c(=O)c2ccccc2n2c(=O)n(CC(=O)Nc3ccc(F)cc3)nc12	n
CCCn1c(=O)c2ccc(C(=O)NC3CCCC3)cc2n2c(=O)n(CC(=O)c3cc(C)ccc3C)nc12	n
